The text below walks through data of ChEMBL document CHEMBL3988442, “University of Dundee, Small-Polar-MMV Screening Library” (2021).

Common to all, as to set-up: scale not given: direction of the effect not stated beside the values
The target in experiment [1] is Protein translocase subunit SecA (Escherichia coli (strain K12)) (UniProt P10408). In words: Assay to Identify E. coli SecA ATPase Inhibitors. The experiment is classed as functional. To be noted: 30 µM.
The target of experiment [2] is T1, Ubiquitin-activating enzyme e1, putative (Leishmania donovani (strain BPK282A1)) (UniProt E9BSI1).
T1 sequence (whole entry): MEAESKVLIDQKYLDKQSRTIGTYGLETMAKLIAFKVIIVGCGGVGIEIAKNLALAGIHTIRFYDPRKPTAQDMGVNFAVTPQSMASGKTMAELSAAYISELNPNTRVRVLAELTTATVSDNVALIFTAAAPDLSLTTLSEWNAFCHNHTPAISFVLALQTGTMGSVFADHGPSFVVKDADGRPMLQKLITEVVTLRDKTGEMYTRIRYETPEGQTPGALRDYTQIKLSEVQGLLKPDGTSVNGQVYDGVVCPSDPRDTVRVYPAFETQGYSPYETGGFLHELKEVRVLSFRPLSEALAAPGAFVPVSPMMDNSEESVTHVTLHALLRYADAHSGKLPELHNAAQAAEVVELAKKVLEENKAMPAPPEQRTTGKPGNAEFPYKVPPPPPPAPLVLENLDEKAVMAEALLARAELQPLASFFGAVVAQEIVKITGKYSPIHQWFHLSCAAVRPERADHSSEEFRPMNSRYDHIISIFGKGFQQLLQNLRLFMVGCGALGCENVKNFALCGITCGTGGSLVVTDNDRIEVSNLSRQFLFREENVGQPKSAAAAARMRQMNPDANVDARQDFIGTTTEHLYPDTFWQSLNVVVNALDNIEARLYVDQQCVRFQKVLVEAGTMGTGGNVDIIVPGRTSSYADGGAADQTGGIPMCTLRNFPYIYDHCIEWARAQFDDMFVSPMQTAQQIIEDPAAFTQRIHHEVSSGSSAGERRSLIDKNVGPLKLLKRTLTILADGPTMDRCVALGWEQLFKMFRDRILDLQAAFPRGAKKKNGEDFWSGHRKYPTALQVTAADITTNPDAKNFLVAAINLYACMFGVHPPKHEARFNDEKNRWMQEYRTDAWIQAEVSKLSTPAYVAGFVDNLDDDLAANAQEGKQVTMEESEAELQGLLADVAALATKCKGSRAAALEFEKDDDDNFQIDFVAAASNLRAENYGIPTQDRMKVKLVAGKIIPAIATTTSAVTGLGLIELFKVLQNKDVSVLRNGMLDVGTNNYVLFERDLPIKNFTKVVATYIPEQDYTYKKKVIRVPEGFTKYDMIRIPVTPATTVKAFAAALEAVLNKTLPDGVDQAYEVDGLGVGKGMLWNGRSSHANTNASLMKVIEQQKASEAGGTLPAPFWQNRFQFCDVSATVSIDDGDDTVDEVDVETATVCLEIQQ
In words: Leishmania donovani Ubiquitin Activating Enzyme (LdE1). In kind it is functional. To be noted: 30 µM.

The target in experiment [3] is AMP-activated protein kinase, AMPK (Homo sapiens) (UniProt P54646+O43741+P54619+Q9UGJ0+Q9Y478+Q13131+Q9UGI9). In words: AMP-dependent Kinase enzyme assay. An in vitro enzyme assay that detects ADP turnover that is directly proportional to AMPK activity. This uses naive AMPK that is activated during the assay with MK-8722. In kind it is functional. To be noted: 30 µM.

Experiment [4] concerns the target Sialic acid-binding Ig-like lectin 9 (Homo sapiens) (UniProt Q9Y336). In words: Hs-Siglec9 ALPHAscreen SOP 20170721. Particulars: 10 µM. Background: Alpha assays give light when donor and acceptor beads are brought close together.
For experiment [5], the system named is Trypanosoma cruzi. In words: Trypanosoma cruzi phosphomannomutase and mannose-1-phosphate guanylyltransferase assay. The experiment is classed as functional. To be noted: 10 µM.
Experiment [6] has as its target T2, Arginase-2, mitochondrial (Homo sapiens) (UniProt P78540).
T2 sequence (whole entry): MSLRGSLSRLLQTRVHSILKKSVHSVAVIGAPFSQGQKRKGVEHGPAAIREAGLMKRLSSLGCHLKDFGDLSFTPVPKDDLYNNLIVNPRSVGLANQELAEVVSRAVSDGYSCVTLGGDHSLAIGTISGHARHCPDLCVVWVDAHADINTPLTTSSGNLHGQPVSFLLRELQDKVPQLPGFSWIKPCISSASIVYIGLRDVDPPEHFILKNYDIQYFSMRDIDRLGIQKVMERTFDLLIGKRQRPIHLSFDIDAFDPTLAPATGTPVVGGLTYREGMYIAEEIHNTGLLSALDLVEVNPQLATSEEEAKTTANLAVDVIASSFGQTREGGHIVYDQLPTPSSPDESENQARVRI
Kind of experiment: in vitro enzyme assay to detect the production of urea directly proportional to the activity of Arginase II. Further: in the data most compounds retested in dose-response had high values. To be noted: 33.3 µM. In kind it is functional.

Experiment [7] concerns the target T3, Proteasome subunit beta (Trypanosoma cruzi) (UniProt O96673).
T3 sequence (whole entry): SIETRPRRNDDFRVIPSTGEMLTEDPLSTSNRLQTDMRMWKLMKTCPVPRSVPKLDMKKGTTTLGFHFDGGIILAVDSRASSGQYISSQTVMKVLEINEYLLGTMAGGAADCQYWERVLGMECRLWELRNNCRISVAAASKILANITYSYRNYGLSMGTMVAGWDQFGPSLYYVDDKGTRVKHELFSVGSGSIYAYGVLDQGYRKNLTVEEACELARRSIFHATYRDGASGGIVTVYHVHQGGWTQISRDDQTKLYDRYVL
Kind of experiment: Trypanosoma cruzi proteasome chymotrypsin-like activity (TcProtChymo) assay. Further: in the data most compounds retested in dose-response had high values. In kind it is functional. To be noted: 9.37 µM.

The species named for experiment [8] is Homo sapiens. In words: To identify inhibition of the IFN signalling (Jak-Stat) pathway via expression of an eGFP reporter gene under the control of an IFN-stimulated response element (ISRE) containing MxA promoter. The experiment is classed as functional. To be noted: 30 µM. On the technique in general: In a reporter assay the amount or activity of a reporter protein is the signal.

Experiment [9] concerns the target T4, Tyrosyl-tRNA synthetase, putative (Trypanosoma cruzi (strain CL Brener)) (UniProt Q4DSP6).
T4 sequence (whole entry): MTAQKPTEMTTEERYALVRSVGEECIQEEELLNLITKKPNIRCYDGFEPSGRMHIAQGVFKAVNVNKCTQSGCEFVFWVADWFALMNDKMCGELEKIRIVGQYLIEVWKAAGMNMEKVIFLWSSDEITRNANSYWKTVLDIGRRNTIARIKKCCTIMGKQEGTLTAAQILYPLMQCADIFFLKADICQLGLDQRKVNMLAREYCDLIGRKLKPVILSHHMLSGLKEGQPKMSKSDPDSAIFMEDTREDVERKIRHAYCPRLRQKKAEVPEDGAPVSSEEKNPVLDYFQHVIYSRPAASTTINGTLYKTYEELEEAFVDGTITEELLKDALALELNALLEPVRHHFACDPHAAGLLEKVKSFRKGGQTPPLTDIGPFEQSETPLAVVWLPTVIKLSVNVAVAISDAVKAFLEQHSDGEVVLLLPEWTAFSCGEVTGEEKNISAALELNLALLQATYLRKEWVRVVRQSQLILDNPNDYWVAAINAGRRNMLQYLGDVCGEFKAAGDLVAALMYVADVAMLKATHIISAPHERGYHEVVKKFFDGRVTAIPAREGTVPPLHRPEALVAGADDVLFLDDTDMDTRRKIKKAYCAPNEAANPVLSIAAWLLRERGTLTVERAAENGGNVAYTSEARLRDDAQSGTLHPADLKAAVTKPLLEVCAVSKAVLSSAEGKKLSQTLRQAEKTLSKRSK
In words: Trypanosoma cruzi tyrosyl tRNA synthetase (TcYRS) _High Tyrosine SOP. Further: in the data most compounds retested in dose-response had high values. In kind it is functional. To be noted: 30 µM.

The target of experiment [10] is T4, Tyrosyl-tRNA synthetase, putative (Trypanosoma cruzi (strain CL Brener)). Kind of experiment: Trypanosoma cruzi tyrosyl tRNA synthetase (TcYRS) SOP. Particulars: 30 µM. In kind it is functional.
Experiment [11] concerns the target Chromo domain-containing protein 1 (Saccharomyces cerevisiae (strain ATCC 204508 / S288c) (Baker's yeast)) (UniProt P32657). In words: ScCHD-1 Enzyme Inhibition Assay. Further: in the data most compounds retested in dose-response had high values. In kind it is functional. Particulars: 30 µM.

For some assays here: Potency and affinity values are given separately.

Sialic acid-binding Ig-like lectin 9 (Homo sapiens), sequence (Q9Y336 whole entry): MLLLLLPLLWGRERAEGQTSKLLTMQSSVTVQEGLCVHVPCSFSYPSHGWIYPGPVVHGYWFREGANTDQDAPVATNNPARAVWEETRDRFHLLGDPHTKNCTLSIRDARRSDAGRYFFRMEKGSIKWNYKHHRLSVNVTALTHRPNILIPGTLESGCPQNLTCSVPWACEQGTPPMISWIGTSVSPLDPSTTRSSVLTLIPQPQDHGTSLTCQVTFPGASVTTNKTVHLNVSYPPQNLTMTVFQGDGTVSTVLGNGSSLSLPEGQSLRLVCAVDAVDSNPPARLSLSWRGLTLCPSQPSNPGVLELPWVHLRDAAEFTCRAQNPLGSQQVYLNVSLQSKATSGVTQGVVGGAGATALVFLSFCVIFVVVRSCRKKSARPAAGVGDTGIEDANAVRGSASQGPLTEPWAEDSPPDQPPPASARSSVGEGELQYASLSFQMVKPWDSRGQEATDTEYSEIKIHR
Protein translocase subunit SecA (Escherichia coli (strain K12)), sequence (P10408 whole entry): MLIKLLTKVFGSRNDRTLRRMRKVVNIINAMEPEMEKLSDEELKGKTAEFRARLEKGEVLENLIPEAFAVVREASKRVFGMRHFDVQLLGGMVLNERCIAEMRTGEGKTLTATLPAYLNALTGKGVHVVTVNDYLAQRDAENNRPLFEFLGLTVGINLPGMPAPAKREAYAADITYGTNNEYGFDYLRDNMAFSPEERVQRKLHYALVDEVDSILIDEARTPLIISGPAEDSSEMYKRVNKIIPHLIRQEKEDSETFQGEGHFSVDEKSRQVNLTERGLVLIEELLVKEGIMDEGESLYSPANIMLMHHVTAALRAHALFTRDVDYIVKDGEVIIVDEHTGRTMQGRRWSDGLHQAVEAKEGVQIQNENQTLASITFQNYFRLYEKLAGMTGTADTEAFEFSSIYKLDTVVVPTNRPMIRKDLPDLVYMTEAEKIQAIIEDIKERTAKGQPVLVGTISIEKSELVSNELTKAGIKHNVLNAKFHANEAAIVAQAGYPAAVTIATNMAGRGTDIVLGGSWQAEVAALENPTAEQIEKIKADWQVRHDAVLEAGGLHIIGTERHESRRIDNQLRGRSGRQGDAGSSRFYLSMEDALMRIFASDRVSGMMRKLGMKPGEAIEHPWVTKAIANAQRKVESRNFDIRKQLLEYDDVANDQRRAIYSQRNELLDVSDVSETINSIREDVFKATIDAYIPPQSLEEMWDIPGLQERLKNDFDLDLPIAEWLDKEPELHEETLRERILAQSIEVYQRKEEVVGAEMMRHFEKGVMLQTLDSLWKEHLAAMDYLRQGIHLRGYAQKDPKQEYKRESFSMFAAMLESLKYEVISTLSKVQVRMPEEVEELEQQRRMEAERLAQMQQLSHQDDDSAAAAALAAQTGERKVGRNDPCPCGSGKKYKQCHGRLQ
Chromo domain-containing protein 1 (Saccharomyces cerevisiae (strain ATCC 204508 / S288c) (Baker's yeast)), sequence (P32657 whole entry, the tested form may be a part): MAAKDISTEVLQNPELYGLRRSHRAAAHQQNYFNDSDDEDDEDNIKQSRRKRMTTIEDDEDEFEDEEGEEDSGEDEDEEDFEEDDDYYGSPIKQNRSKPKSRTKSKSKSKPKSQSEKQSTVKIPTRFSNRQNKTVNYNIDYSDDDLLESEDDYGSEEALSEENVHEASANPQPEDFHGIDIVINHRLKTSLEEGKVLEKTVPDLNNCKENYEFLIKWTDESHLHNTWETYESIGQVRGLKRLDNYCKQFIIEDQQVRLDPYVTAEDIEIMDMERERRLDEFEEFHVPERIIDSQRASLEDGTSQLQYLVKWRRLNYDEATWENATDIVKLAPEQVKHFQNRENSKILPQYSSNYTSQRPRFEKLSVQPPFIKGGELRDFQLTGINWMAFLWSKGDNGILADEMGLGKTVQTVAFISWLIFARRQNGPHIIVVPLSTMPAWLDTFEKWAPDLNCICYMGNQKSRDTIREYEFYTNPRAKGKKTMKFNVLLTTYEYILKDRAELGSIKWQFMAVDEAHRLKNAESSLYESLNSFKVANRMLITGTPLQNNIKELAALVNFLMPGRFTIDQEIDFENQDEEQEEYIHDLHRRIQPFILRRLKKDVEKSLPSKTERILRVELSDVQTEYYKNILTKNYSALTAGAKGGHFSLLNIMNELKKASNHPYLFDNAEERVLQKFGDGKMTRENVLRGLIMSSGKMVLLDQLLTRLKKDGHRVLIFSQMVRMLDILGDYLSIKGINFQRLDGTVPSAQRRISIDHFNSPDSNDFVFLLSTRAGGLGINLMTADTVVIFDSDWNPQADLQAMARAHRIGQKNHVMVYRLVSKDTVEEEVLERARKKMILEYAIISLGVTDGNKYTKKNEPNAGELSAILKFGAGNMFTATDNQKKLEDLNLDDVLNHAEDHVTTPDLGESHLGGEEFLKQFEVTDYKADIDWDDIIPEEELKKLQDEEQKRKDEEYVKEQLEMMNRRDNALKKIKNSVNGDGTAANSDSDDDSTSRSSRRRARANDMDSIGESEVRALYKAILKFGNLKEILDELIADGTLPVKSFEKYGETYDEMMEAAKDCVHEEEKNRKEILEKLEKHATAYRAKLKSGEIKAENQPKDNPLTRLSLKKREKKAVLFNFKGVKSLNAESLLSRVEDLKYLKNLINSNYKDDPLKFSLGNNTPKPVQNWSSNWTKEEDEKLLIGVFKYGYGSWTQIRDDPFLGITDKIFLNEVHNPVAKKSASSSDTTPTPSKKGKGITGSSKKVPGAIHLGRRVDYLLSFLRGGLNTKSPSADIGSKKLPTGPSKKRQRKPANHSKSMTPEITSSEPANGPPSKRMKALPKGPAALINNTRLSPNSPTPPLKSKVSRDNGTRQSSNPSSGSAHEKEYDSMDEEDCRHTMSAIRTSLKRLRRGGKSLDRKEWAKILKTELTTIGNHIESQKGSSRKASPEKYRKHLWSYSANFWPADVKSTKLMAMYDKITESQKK

For the compound `CC(=O)N1CCN(Cn2nc(-c3ccc(F)cc3)oc2=O)CC1`, the Percent Effect in [1] is -3.09%; in [2] it was 23.4%; in [3] it was -4.67%; in [4], -7.73%; in [5], -2.25%; in experiment [6], 0.712%. The Percent Effect in experiment [7] was 8.11%; in [8], 15%; in experiment [9], 9.71%; in experiment [10], 21.9%; in [11], -10.3%.
With `O=C(c1cccs1)N1CCC2(C1)c1ccccc1S(=O)(=O)N2CC1CC1` (stereo not given), the Percent Effect in experiment [1] was -4.28%; in experiment [2], 2.67%; in experiment [3], 12.3%; in experiment [4], 1.53%; in [5], -0.197%; in experiment [6] it was -8.62%. For the same compound, the Percent Effect was 2.03% in experiment [7]; 17.7% in [8]; 5.32% in [9]; 6.41% in experiment [10]; 1.11% in experiment [11].
In the case of `CN1CCOC(CN(C(=O)CC2CCCC2)c2nccs2)C1` (stereo not given), the Percent Effect in experiment [1] was -0.692%; in experiment [2], 0%; in experiment [3], 6.23%; in experiment [4], 8.01%; in experiment [5], 0.464%; in experiment [6] it was -4.25%. Also, the Percent Effect was -2.69% in experiment [7]; 7.78% in experiment [8]; -3.96% in experiment [9]; -6.1% in [10]; 2.72% in experiment [11].
Consider `Cc1cc(C(=O)N2CCCC(n3ccnc3C)C2)c(C)s1` (stereo not given), for which the Percent Effect in experiment [1] was -3.98%; in experiment [2] it was -5.26%; in experiment [3] it was 5.18%; in experiment [4] it was -0.508%; in experiment [5], 6.52%; in experiment [6], 0%. For the same compound, the Percent Effect in experiment [7] is 1.44%; in [8], 13.2%; in experiment [9], 1.06%; in [10], 2.6%; in [11], -2.55%.
Regarding `O=C1[C@H]2CN(Cc3nccs3)C[C@H]2CN1c1ccsc1`, the Percent Effect is -6.53% in experiment [1]; 0% in [2]; 8.27% in [3]; -7.06% in experiment [4]; -2.25% in [5]; 0.319% in [6]. In addition, the Percent Effect in experiment [7] was 12.4%; in experiment [8] it was -3.04%; in experiment [9] it was -1.08%; in experiment [10], 2.56%; in experiment [11] it was -0.738%.
Consider `N#Cc1ccccc1C(=O)N1CCC2(CC(=O)NC2=O)C1` (stereo not given), for which the Percent Effect in [1] is 0.342%; in experiment [2], 10.8%; in experiment [3] it was 0.526%; in experiment [4], 4.48%; in [5], -5.21%; in experiment [6], -2.38%. Moreover, the Percent Effect was 14% in [7]; 14.1% in experiment [8]; 4.76% in [9]; 4.88% in experiment [10]; -3.81% in experiment [11].
On to `CC(=O)N(Cc1ncc(C)o1)C1CCN(Cc2noc(C)n2)C1` (stereo not given), for which the Percent Effect was -3.16% in experiment [1]; 26% in [2]; -5.5% in experiment [3]; -2.16% in experiment [4]; 6.76% in experiment [5]; -3.16% in experiment [6]. Moreover, the Percent Effect in experiment [7] was 11.9%; in experiment [8], 1.88%; in experiment [9], 8.57%; in [10], 30.6%; in experiment [11], 2.25%.
For `Cc1ccc2ncnc(N3CCOCC3c3c(C)nn(C)c3C)c2c1` (stereo not given), the Percent Effect was -3.4% in experiment [1]; 5.33% in experiment [2]; -4.79% in [3]; 3.91% in experiment [4]; -0.487% in [5]; -0.521% in experiment [6]. Further, the Percent Effect in experiment [7] is 16%; in [8] it was 21.1%; in [9], 6.01%; in [10], 8.64%; in [11] it was -5.67%.
Regarding `c1cnc2c(C3CCN(Cc4ccsc4)CC3)n[nH]c2n1`, the Percent Effect in experiment [1] is -4.33%; in experiment [2], 20.3%; in experiment [3] it was 10.3%; in experiment [4] it was -8.48%; in [5] it was 5.14%; in [6] it was -1.62%. Besides, the Percent Effect in [7] came out at 17.9%; in [8], 18.2%; in experiment [9], 3.23%; in [10], 9.09%; in [11], 20.2%.
As to `CC(NC(=O)NCCCO)c1ccc2c(c1)OCCO2` (stereo not given), the Percent Effect was -1.5% in experiment [1]; 16.2% in [2]; 0.694% in experiment [3]; -1.77% in experiment [4]; 1.76% in experiment [5]; 3.51% in [6]. Also, the Percent Effect in [7] was 14.2%; in experiment [8], 2.1%; in experiment [9], 4.95%; in [10], 28.1%; in [11], -6.78%.
